# Bioassay records: PubChem BioAssay, several laboratories
# ATG4B inhibitor: inhibitors of human ATG4B cysteine protease; hit rate 0.51% among 340,000; inhibition, % at 8.33 µM; ATG4B cleavage of LC3-PLA2, NBD-HPC fluorescence, 1 h; Q9Y4P1; in the data active = inhibition above about 40%
# Target sequence (Q9Y4P1 whole entry, looked up): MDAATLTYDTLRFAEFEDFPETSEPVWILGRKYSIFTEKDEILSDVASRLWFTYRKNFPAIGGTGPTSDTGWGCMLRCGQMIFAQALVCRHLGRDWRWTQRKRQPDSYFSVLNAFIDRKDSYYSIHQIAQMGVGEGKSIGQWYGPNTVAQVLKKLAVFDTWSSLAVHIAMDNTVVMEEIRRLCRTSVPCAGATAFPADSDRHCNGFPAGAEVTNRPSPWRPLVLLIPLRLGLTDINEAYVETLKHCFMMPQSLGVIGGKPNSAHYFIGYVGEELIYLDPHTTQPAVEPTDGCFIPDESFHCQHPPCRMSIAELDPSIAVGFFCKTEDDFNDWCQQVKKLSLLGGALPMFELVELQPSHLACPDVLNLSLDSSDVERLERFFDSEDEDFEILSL
# Yeast superoxide: lowers age-related superoxide in aged yeast cells. S. cerevisiae aged cells, superoxide DHE fluorescence; active compounds read low. superoxide response (% of plate mean), % at 10 µM. hit rate 0.18% among 330,000. AID 2690;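 active = superoxide response under a set limit, about three screen SD below normal, cut at about 65% in these data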;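 note: yeast aged for seven days with compound at 30 °C before DHE staining; 100% = average MFI of all compound-treated wells on the plate with controls excluded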
# Efflux pump mplx: blocks antifungal efflux pumps in multiplex yeast assay; AID 485275; inhibition, % at 10 µM; S. cerevisiae Candida pump triplex, Nile Red efflux; hit rate 0.44% among 330,000;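 active = plate passing quality check with inhibition over a set limit, or well fluorescence over plate mean plus 4 SD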;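 note: Nile Red retained in pooled yeast measured as flow cytometry median fluorescence; 0% = buffer negative control and 100% = Enniatin B positive control; higher means more Nile Red kept so more efflux inhibition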
# GRK2 inh: inhibitors of human GRK2 displacing RNA aptamer | P25098 | bead flow cytometry, FAM-aptamer displacement from GRK2 | inhibition of aptamer binding, % at 10 µM | hit rate 0.59% among 330,000 | AID 488847;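 active = inhibition of aptamer binding above 40%, roughly 3 SD of noise, on plates passing a quality check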;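 note: median bead fluorescence of bound FAM aptamer so fluorescent compounds give negative values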
# ATG4B confirm: ATG4B (human) inhibition, single-dose confirmed; shares compounds with ATG4B inhibitor; hit rate 92% among 320; ATG4B protease fluorescent substrate cleavage assay; inhibition, % at 8.33 µM; in the data active = inhibition above about 39%
# PLA2 counter: PLA2 (human) inhibition in ATG4B counter-screen; shares compounds with ATG4B inhibitor; purified PLA2, NBD-C6-HPC fluorescence, 45 min; inhibition, % at 8.33 µM; hit rate 66% among 1,600; AID 588402; in the data active = inhibition above about 50%
# Target sequence (P04054 whole entry, looked up): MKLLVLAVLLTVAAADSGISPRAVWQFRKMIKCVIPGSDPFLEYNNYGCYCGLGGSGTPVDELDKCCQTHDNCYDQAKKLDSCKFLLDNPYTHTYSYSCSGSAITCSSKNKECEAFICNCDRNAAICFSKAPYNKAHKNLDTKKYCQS
# * hit, by the source's call; . = no result shown. The list is not random: actives were taken first. Their share in the collection is about 1.6%.
SMILES,ATG4B inhibitor,Yeast superoxide,Efflux pump mplx,GRK2 inh,PLA2 counter,others
CC(OC(=O)C1CCCC1)C(=O)Nc1ncc(Cl)cc1Cl (configuration not stated),6,88,0,2,.,
O=C(/C=C1\NC2(CCCC2)Cc2ccccc21)C(=O)N/N=C/c1ccc(O)c(O)c1,61*,98,-1,2,68*,
O=C(CSc1nnc(-c2ccc(Br)o2)n1Cc1ccccc1)c1ccccc1F,57*,94,0,0,57*,
COc1cccc(CNC(=O)Cc2ccc(S(=O)(=O)N3CCOCC3)s2)c1,-1,119,0,0,.,
NC(=O)/C(=C/c1ccco1)NC(=O)/C=C/c1ccccc1,50*,105,0,3,68*,
O=C(Nc1sc2c(c1C(=O)O)CCCC2)c1cccc(Cl)c1,42*,112,0,0,51*,
CCNC(=O)/C(=C\c1ccccc1)NC(=O)/C=C/c1ccccc1,3,89,0,0,.,
CCC(C(=O)O)N1C(=O)/C(=C/C(C)=C/c2ccccc2)SC1=S (configuration not stated),80*,97,0,0,83*,
O=C(Nc1c(F)cccc1F)c1ccc2c(c1)CCN2S(=O)(=O)c1ccccc1,69*,86,0,0,69*,
COc1ccc(Cl)cc1-c1nc(SCC(=O)NC(C)C(C)C)n[nH]1 (configuration not stated),-2,102,0,4,.,
FC(F)(F)c1cnc(-c2cnc(-c3ccccn3)nc2)c(Cl)c1,-6,108,0,2,.,
Cc1ccc(S(=O)(=O)/C(C#N)=C/c2c(N3CC(C)OC(C)C3)nc3c(C)cccn3c2=O)cc1 (configuration not stated),44*,104,0,4,51*,
CCN(Cc1ccccc1)C(=O)C1CCN(c2ncnc3c2nc2n3CCCCC2)CC1,45*,79,0,4,53*,
Cc1cccc(C)c1NC(=O)COC(=O)c1c2c(nc3ccccc13)/C(=C\c1ccc3c(c1)OCO3)CCC2,44*,102,0,0,16,
O=C(NCc1cccc(Cl)c1)c1ccc(CS(=O)Cc2ccccc2Cl)o1 (configuration not stated),69*,102,0,0,69*,
Cc1cccc(C)c1OCc1cc(C(=O)N2CC3C[C@@H]4CC2C[C@H](C3)C4)no1,52*,111,-3,3,69*,
O=C(Nc1ccc(Cl)cc1)N1CCN(c2ncccn2)CC1,-31,98,0,0,.,
COc1ccc(/C=C/C(=O)NCC(=O)N/N=C/c2cccs2)cc1,2,98,0,1,.,
COc1ccccc1C(=O)Nc1ccc(OCC(=O)N2CCCCC2C)cc1 (configuration not stated),3,112,0,0,.,
O=C1Nc2ccccc2N(O)N1c1ccc(S(=O)(=O)N2CCOCC2)cc1,-13,103,0,3,.,
Cn1cccc1/C=C1\CCC/C(=C\c2cccn2C)C1=O,45*,89,0,4,59*,
Cc1ccc(CNC(=O)C2CCCC2)cc1,4,107,0,2,.,
Cc1ccc(S(=O)(=O)Nc2ccc(-c3nnc(SCc4ccccc4Cl)o3)cc2)cc1,52*,98,0,0,46,
Cc1ccc(S(=O)(=O)Oc2ccc(/C=C3/C(=N)N4C(=NC3=O)SN=C4S(C)(=O)=O)cc2)cc1,54*,93,0,0,67*,
CC(=O)c1cccc(NC(=O)CSc2ccc(-c3ccccn3)nn2)c1,-2,94,0,0,.,
SMILES,ATG4B inhibitor,Yeast superoxide,Efflux pump mplx,GRK2 inh,PLA2 counter,others
O=c1c2ccccc2sn1-c1ccc(S(=O)(=O)N2CCCCC2)cc1,-11,112,0,0,.,
CC(=C\c1ccccc1)/C=C1/SC(=S)N(CCCC(=O)O)C1=O,52*,104,0,0,9,ATG4B confirm=78*
Fc1cccc(COc2ccccc2CNc2ccccc2)c1,20,100,0,0,.,
COc1ccc(-n2nc(C(=O)NCC(=O)NC(C)C)c3ccccc3c2=O)c(OC)c1,0,82,0,0,.,
Brc1ccc2[nH]c3c(N4CCc5ccccc5C4)ncnc3c2c1,48*,99,0,0,63*,
O=C(Nc1cccnc1)c1ccc(-c2ccc(Cl)cc2)o1,-4,100,0,0,.,
C[C@@]12C(=O)Nc3ccc(F)cc3C(=O)N1[C@H]1c3ccccc3OC[C@@H]1[C@@H]2c1ccccc1,5,111,0,7,.,
FC(F)(F)c1cccc(NC(=S)NCc2ccccc2)c1,59*,110,0,0,62*,
O=C(NCCc1ccccc1Cl)c1cc(COc2ccc(F)cc2F)on1,46*,94,0,3,55*,
COc1ccc(NC(=S)NNc2ccc([N+](=O)[O-])cc2S(=O)(=O)Nc2ccc(C)cc2C)cc1,43*,88,0,0,57*,
O=C(Nc1ccc(S(=O)(=O)Nc2ccccc2)cc1)c1ccc(CN2CCOCC2)cc1,-14,106,0,0,.,
CCCCc1ccc(NC(=S)NCc2cccc(OC)c2)cc1,80*,85,0,0,79*,
N/C(=N\O)c1ccc(Oc2ccccc2Cl)c([N+](=O)[O-])c1,-5,98,0,0,.,
CCOc1ccccc1NC(=O)N1CCCC(c2nc(-c3ccc(C)o3)no2)C1 (configuration not stated),-10,93,0,2,.,
Cn1/c(=N/N=C/c2ccccn2)sc2ccccc21,-7,.,.,.,.,
CN1CCN(C(=O)/C(=C/c2ccccc2F)NC(=O)c2ccccc2)CC1,3,100,0,0,.,
CN(Cc1ccccc1)S(=O)(=O)c1ccc(NC(=S)NC(=O)C2CCCC2)cc1,50*,102,0,0,44,
NC(=O)/C(=C\c1ccccc1)NC(=O)/C=C/c1ccccc1,46*,117,0,0,38,ATG4B confirm=76*
COc1ccc(Nc2nc(N)c(C(=O)c3ccc(OC)cc3)s2)cc1,-8,103,0,0,.,
Cc1ccc(/C=N/Nc2cc(C)nc(NCc3ccccc3)n2)cc1,64*,96,0,0,77*,
Cc1ccc(-c2nn(C(C)(C)C)c3ncnc(NS(=O)(=O)c4ccc([N+](=O)[O-])cc4)c23)cc1,-10,100,0,0,.,
C=C(C)[C@@H]1CCC2(C(=O)O)CC[C@]3(C)[C@H](CC[C@@H]4[C@@]5(C)CCC(=O)C(C)(C)[C@@H]5CC[C@]43C)[C@@H]12 (some centres not stated),12,99,0,1,.,
COc1ccc(NC(=O)Cn2c(=O)oc3ccccc32)cc1,-3,103,0,0,.,
CCOc1ccc(OCC)c(NC(=O)CN2CCC(NC(=O)c3cccc(F)c3)CC2)c1,79*,96,0,0,76*,
